Consider 16 compounds from PubChem BioAssay AID504616 (Sanford-Burnham Center for Chemical Genomics, 2011).

This is one part of the list. Values without a mark were called inactive.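 The calls were made as follows: active = mean activity change at or below -40% when tested at 20 µM; inactive = the rest.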

A short description of this assay: Rh110 fluorescence interference by putative Apaf-1 activators, confirmation, artefact control for Apaf-1 activator project, biochemical, 20 µM (AID 504616). The note with it: quenched caspase reaction, Ex480/Em540, at 20 µM.
As for `Cc1ccc(S(=O)(=O)N2CCOCC2)cc1C(=O)NC(=S)N(Cc1ccccc1)C(C)C`, the fluorescence interference (activity change) was 3.5%.

Take `COC(=O)C(C)N(C#N)c1nc(C)nc(C)n1` (stereo unspecified): the fluorescence interference (activity change) is 3.06%. The same measure for `CN(C)S(=O)(=O)c1ccc(C(=O)NCCN=C2NS(=O)(=O)c3ccccc32)cc1`: 8.9%; for `CCOc1ccc(N=C2NC(=O)S/C2=C\c2ccc(O)cc2)cc1`: -1.26%. Turning to `COc1cc(C(=O)NCc2nnc(SCC(=O)Nc3nc4ccc(C)cc4s3)o2)cc(OC)c1OC`, the fluorescence interference (activity change) was -5.21%.

Turning to `O=C(Nc1ccccc1F)c1ccccc1-c1ccccc1`, the fluorescence interference (activity change) is 6.9%.

Regarding `CC(=O)NC(=S)NNC(=O)c1ccc(Br)cc1`, the fluorescence interference (activity change) was -5.11%. `N#CC1(C#N)C(C(=O)C23CC4CC(CC(C4)C2)C3)C12CCOCC2` (stereo unspecified): the fluorescence interference (activity change) is -0.76%. The same measure for `CCOCCc1c(O)nc(SCC(=O)NCc2ccco2)[nH]c1=O`: -8.32%; for `COc1ccc(OCCCC(=O)NCCc2ccccc2)cc1`: 3.73%; for `Cc1nn(CC(=O)Nc2ccc(C#N)cc2)c(C)c1[N+](=O)[O-]`: -2.47%. Turning to `CCOCCCNC(=O)c1c[nH]c2cc(C)ccc2c1=O`, the fluorescence interference (activity change) was 8.21%. As for `Cc1cc(NC(=O)c2cccc(N3C(=O)CCC3=O)c2)no1`, the fluorescence interference (activity change) was 0.61%. `O=[N+]([O-])c1ccc2nc(-c3ccccn3)[nH]c2c1`: the fluorescence interference (activity change) was 5.13%. Take `O=c1[nH]cnc2c1c(-c1ccccc1)cn2-c1ccc(F)cc1`: the fluorescence interference (activity change) was 13.3%.

As for `O=c1[nH]c2c(c(=O)n1Cc1ccccc1)CCC2`, the fluorescence interference (activity change) was 13.7%.
